Laboratory results reported in PubChem BioAssay.
Records with an inconclusive call do not appear. Activity calls are given as the source filed them. Cut-off read from the data, not from the text of the source: active = fluorescence slope change above about 50%; inconclusive = mostly about 31% to 49%; inactive = weaker than that.

Target: ATP-dependent translocase ABCB1 (Homo sapiens) (UniProt P08183)
Assay: P-glycoprotein substrate transport blockade – cell-based (AID 377)
Conditions: MDR1-expressing cells, fluorescent substrate accumulation slope; stronger effect = higher value; concentration not given here

Chain of ATP-dependent translocase ABCB1 (Homo sapiens) (P08183 whole entry, looked up): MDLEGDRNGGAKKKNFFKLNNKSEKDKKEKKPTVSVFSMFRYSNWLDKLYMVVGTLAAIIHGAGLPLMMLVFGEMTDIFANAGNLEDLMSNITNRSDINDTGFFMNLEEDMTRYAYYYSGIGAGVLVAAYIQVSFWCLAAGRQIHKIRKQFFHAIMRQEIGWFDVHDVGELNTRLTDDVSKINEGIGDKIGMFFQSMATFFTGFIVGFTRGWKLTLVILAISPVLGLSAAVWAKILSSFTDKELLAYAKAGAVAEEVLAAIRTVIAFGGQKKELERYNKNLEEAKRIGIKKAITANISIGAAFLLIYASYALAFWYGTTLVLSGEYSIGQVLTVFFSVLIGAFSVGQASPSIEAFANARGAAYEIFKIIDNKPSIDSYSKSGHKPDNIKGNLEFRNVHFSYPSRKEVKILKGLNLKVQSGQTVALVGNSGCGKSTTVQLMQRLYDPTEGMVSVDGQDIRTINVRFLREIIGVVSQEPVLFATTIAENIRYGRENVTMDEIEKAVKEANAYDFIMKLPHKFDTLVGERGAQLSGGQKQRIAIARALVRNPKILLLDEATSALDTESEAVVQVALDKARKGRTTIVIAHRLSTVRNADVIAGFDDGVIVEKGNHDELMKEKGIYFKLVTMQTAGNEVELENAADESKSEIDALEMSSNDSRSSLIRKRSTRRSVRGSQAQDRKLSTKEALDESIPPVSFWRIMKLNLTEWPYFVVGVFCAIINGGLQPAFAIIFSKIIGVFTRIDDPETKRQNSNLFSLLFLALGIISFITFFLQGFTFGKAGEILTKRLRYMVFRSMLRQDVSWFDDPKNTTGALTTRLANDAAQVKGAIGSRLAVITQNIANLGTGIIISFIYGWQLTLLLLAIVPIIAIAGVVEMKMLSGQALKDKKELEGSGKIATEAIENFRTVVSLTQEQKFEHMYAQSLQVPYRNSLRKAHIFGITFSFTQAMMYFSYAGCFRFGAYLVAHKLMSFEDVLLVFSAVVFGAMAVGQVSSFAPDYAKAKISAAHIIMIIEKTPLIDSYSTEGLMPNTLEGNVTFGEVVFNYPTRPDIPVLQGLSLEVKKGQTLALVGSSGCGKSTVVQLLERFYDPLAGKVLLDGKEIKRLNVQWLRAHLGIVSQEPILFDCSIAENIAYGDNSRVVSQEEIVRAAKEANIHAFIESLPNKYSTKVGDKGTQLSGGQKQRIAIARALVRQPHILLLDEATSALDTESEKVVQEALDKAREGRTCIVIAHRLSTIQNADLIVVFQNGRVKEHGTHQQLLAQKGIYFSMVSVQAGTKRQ

Question: With CCc1cccc2c3c([nH]c12)C(CC)(CC(=O)O)OCC3 (configuration not stated) as the compound, how does the fluorescence slope change read?
Answer: The fluorescence slope change was 73.7% (active).

Question: For Cc1ccccc1C(OCCN(C)C)c1ccccc1 (configuration not stated), which fluorescence slope change is on record?
Answer: The fluorescence slope change was 22.7% (inactive).

Question: For NC(=O)c1cnccn1, which fluorescence slope change is on record?
Answer: Its fluorescence slope change is 13.7% (inactive).

Question: For CO[C@@]1(NC(=O)Cc2cccs2)C(=O)N2C(C(=O)O)=C(COC(N)=O)CS[C@@H]21, which fluorescence slope change is on record?
Answer: The fluorescence slope change was 94% (active).

Question: Which fluorescence slope change does the source give for OCCN1CCN(CCCN2c3ccccc3Sc3ccc(C(F)(F)F)cc32)CC1 here?
Answer: The fluorescence slope change was 91.3% (active).

Question: Which fluorescence slope change does the source give for Cc1onc(-c2c(Cl)cccc2Cl)c1C(=O)N[C@@H]1C(=O)N2[C@@H]1SC(C)(C)[C@@H]2C(=O)O here?
Answer: Its fluorescence slope change is 74.3% (active).

Question: For NS(=O)(=O)c1cc(C2(O)NC(=O)c3ccccc32)ccc1Cl (configuration not stated), which fluorescence slope change is on record?
Answer: The fluorescence slope change was 22.1% (inactive).

Question: For O=S(=O)(O)CCS, which fluorescence slope change is on record?
Answer: Its fluorescence slope change is 5.5% (inactive).

Question: For COc1ccc(OC)c(C(O)CNC(=O)CN)c1 (configuration not stated), which fluorescence slope change is on record?
Answer: Its fluorescence slope change is 79.4% (active).

Question: With Cn1cnc([N+](=O)[O-])c1Sc1ncnc2nc[nH]c12 as the compound, how does the fluorescence slope change read?
Answer: Its fluorescence slope change is 53.6% (active).

Question: Which fluorescence slope change does the source give for c1ccc2[nH]c(-c3cscn3)nc2c1 here?
Answer: The fluorescence slope change was 17.8% (inactive).

Question: With CCCNCC(O)COc1ccccc1C(=O)CCc1ccccc1 (configuration not stated) as the compound, how does the fluorescence slope change read?
Answer: The fluorescence slope change was 74.2% (active).

Question: With COc1ccccc1OCC(O)COC(N)=O (configuration not stated) as the compound, how does the fluorescence slope change read?
Answer: The fluorescence slope change was 15.6% (inactive).

Question: Which fluorescence slope change does the source give for OC(CCN1CCCC1)(c1ccccc1)C1CCCCC1 (configuration not stated) here?
Answer: The fluorescence slope change was 70.5% (active).

Question: For O=C1C(CCS(=O)c2ccccc2)C(=O)N(c2ccccc2)N1c1ccccc1 (configuration not stated), which fluorescence slope change is on record?
Answer: The fluorescence slope change was 61.4% (active).

Question: For COC(=O)Nc1nc2ccc(C(=O)c3ccccc3)cc2[nH]1, which fluorescence slope change is on record?
Answer: The fluorescence slope change was 92.4% (active).

Question: Which fluorescence slope change does the source give for NCc1ccc(S(N)(=O)=O)cc1 here?
Answer: The fluorescence slope change was 164% (active).

Question: With Clc1ccc2c(c1)C(N1CCNCC1)=Nc1ccccc1O2 as the compound, how does the fluorescence slope change read?
Answer: The fluorescence slope change was 156% (active).

Question: For CC(C)(C)NCC(O)COc1cccc2c1C[C@H](O)[C@H](O)C2 (some centres not stated), which fluorescence slope change is on record?
Answer: The fluorescence slope change was 55.3% (active).

Tested on: not listed separately
Assay: blockers of polyQ-driven CASP3 activation – cell-based (AID 1583)
Conditions: polyglutamine-induced caspase-3 activation, cell assay; stronger effect = higher value; concentration not given here

Question: For O=c1[nH]cc(F)c(=O)[nH]1, which inhibition is on record?
Answer: Its inhibition is 7.47%.

Question: For CCc1nc(N)nc(N)c1-c1ccc(Cl)cc1, which inhibition is on record?
Answer: Its inhibition is -13.9%.

Question: For CCc1cccc2c3c([nH]c12)C(CC)(CC(=O)O)OCC3 (configuration not stated), which inhibition is on record?
Answer: Its inhibition is 10.4%.

Question: For Nc1ncn([C@@H]2O[C@H](CO)[C@@H](O)[C@H]2O)c(=O)n1, which inhibition is on record?
Answer: The inhibition was -3.83%.

Question: With Cc1ccccc1C(OCCN(C)C)c1ccccc1 (configuration not stated) as the compound, how does the inhibition read?
Answer: The inhibition was -34.1%.

Question: With Cc1ccc(C)c(OCCCC(C)(C)C(=O)O)c1 as the compound, how does the inhibition read?
Answer: Its inhibition is 5.02%.

Question: With NC(=O)c1cnccn1 as the compound, how does the inhibition read?
Answer: Its inhibition is -0.34%.

Question: Which inhibition does the source give for COC1=CC(=O)C[C@@H](C)[C@]12Oc1c(Cl)c(OC)cc(OC)c1C2=O here?
Answer: The inhibition was 4.47%.

Question: Which inhibition does the source give for CO[C@@]1(NC(=O)Cc2cccs2)C(=O)N2C(C(=O)O)=C(COC(N)=O)CS[C@@H]21 here?
Answer: Its inhibition is 10%.

Question: For OCCN1CCN(CCCN2c3ccccc3Sc3ccc(C(F)(F)F)cc32)CC1, which inhibition is on record?
Answer: Its inhibition is -7.66%.

Question: For CN(C)CCOC(c1ccc(Cl)cc1)c1ccccn1 (configuration not stated), which inhibition is on record?
Answer: The inhibition was -21.2%.

Question: With Cc1onc(-c2c(Cl)cccc2Cl)c1C(=O)N[C@@H]1C(=O)N2[C@@H]1SC(C)(C)[C@@H]2C(=O)O as the compound, how does the inhibition read?
Answer: Its inhibition is 12.4%.

Question: With NS(=O)(=O)c1cc(C2(O)NC(=O)c3ccccc32)ccc1Cl (configuration not stated) as the compound, how does the inhibition read?
Answer: The inhibition was 2.88%.

Question: Which inhibition does the source give for Cc1ccc(-c2cc(C(F)(F)F)nn2-c2ccc(S(N)(=O)=O)cc2)cc1 here?
Answer: Its inhibition is 23.5%.

Question: With O=S(=O)(O)CCS as the compound, how does the inhibition read?
Answer: Its inhibition is -57.1%.

Question: For COc1ccc(OC)c(C(O)CNC(=O)CN)c1 (configuration not stated), which inhibition is on record?
Answer: The inhibition was -17.3%.

Question: With Cn1cnc([N+](=O)[O-])c1Sc1ncnc2nc[nH]c12 as the compound, how does the inhibition read?
Answer: The inhibition was 18.4%.

Question: With c1ccc2[nH]c(-c3cscn3)nc2c1 as the compound, how does the inhibition read?
Answer: The inhibition was -3.31%.

Question: With CCCNCC(O)COc1ccccc1C(=O)CCc1ccccc1 (configuration not stated) as the compound, how does the inhibition read?
Answer: Its inhibition is -14.1%.

Question: For Cc1cn([C@H]2C[C@H](N=[N+]=[N-])[C@@H](CO)O2)c(=O)[nH]c1=O, which inhibition is on record?
Answer: Its inhibition is -8.49%.

Question: For COc1ccccc1OCC(O)COC(N)=O (configuration not stated), which inhibition is on record?
Answer: The inhibition was -7.05%.

Question: For OC(CCN1CCCC1)(c1ccccc1)C1CCCCC1 (configuration not stated), which inhibition is on record?
Answer: Its inhibition is 2.81%.

Question: With O=C1C(CCS(=O)c2ccccc2)C(=O)N(c2ccccc2)N1c1ccccc1 (configuration not stated) as the compound, how does the inhibition read?
Answer: Its inhibition is 18.6%.

Question: Which inhibition does the source give for COC(=O)Nc1nc2ccc(C(=O)c3ccccc3)cc2[nH]1 here?
Answer: The inhibition was -5.42%.

Question: With NCc1ccc(S(N)(=O)=O)cc1 as the compound, how does the inhibition read?
Answer: The inhibition was -6.75%.

Question: With Clc1ccc2c(c1)C(N1CCNCC1)=Nc1ccccc1O2 as the compound, how does the inhibition read?
Answer: The inhibition was 0.62%.

Question: For CC(C)(C)NCC(O)COc1cccc2c1C[C@H](O)[C@H](O)C2 (some centres not stated), which inhibition is on record?
Answer: The inhibition was 27.5%.

Question: Which inhibition does the source give for NS(=O)(=O)c1cc2c(cc1Cl)NC=NS2(=O)=O here?
Answer: Its inhibition is -50.5%.
